From PubChem BioAssay (NCATS)
Inconclusive results are not listed. Calls of active or inactive are those of the source. Unless noted, calls come from the whole dose curve; as a rule, active = well fitted curve in either direction with a large enough effect (not every such curve was filed as active); inconclusive = small, poorly fitted or top-dose-only effect, or another doubt; inactive = flat fitted curve, though single readings scatter.

Key:
[1] = molecular target: Lysosomal acid glucosylceramidase (Homo sapiens) (UniProt P04062); experiment: Glucocerebrosidase-p2 (AID 348; in the data active = potency below about 10 µM; note: potency is the fitted concentration of half-maximal effect); conditions: purified GBA, blue fluorogenic substrate, 40 min
Sequence of Lysosomal acid glucosylceramidase (Homo sapiens) (P04062 whole entry, looked up): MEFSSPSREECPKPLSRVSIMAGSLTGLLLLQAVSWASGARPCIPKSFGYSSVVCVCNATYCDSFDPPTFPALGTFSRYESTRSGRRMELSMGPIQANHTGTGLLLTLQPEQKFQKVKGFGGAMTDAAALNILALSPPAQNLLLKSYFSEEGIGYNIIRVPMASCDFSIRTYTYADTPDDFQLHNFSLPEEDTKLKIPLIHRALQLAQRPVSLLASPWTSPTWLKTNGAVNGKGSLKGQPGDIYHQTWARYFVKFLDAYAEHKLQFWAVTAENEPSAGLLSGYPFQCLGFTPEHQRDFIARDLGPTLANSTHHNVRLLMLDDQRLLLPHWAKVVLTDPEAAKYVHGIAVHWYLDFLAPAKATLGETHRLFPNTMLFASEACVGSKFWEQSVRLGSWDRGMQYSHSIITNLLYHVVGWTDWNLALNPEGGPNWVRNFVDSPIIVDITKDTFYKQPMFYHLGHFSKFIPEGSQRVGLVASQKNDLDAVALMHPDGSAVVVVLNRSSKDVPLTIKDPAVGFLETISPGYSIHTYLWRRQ
Outline: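 Compounds titrated from 0.6 nM upwards against 0.2 nM enzyme in pH 5.9 citric acid/KH2PO4, taurocholate, tween-20; blue fluorogenic substrate 80 uM, 40 min room temperature, stopped and read Ex 365/Em 440 for AC50.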

[2] = AP1 Signaling Pathway (AID 357); conditions: ME-180 AP-1-bla reporter, EGF-induced, beta-lactamase ratio, 5 h; at 7.69 µM (top of the series) unless noted;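 note: ME-180 reporter cells stimulated with EGF at its EC50 level; % is set by controls: 0 for no effect and ±100 for the full control effect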
Outline: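 Read-out was the 460nm/530nm emission ratio (excitation 405nm) after CCF4 loading for 2.5 hours at room temperature. Cells carried an AP-1-driven beta-lactamase reporter, were stimulated with EC50 EGF plus compound for 5 hours, and AC50 values came from titrations.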

[3] = molecular target: Cytochrome P450 1A2 (Homo sapiens) (UniProt P05177); experiment: p450-cyp1a2 (AID 410; calls by dose curve; note: potency is the fitted concentration of half-maximal effect;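 for activity change, negative = inhibition: -100% = full effect of reference inhibitor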); conditions: recombinant CYP1A2, luciferin-ME demethylation, luminescence; series mostly up to 11.4 µM
Sequence of Cytochrome P450 1A2 (Homo sapiens) (P05177 whole entry, looked up): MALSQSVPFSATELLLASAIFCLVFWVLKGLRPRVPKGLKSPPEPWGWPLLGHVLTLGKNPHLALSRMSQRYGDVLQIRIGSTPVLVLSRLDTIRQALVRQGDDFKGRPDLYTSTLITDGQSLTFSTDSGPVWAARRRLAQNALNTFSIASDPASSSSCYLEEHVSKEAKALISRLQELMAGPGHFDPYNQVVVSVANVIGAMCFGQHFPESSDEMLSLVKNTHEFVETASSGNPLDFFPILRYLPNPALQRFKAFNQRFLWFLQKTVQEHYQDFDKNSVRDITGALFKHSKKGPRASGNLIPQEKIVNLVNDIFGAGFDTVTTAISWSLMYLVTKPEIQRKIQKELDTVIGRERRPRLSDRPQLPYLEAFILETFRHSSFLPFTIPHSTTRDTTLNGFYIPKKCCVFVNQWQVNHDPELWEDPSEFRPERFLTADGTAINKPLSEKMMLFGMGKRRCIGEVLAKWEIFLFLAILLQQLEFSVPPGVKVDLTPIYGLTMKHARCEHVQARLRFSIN
Outline: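 Human CYP1A2 (20nM) demethylated Luciferin-ME at its Km (100uM) in 100mM KPO4. After 10 min compound preincubation, NADPH regeneration ran the reaction 60 min at room temperature. Luciferin was read by luminescence, normalized to 57 uM furafylline.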

[4] = NFAT Signaling Pathway (AID 444); conditions: Jurkat NFAT-bla M1, carbachol, beta-lactamase ratio, 5 h; at 7.69 µM (top of the series) unless noted;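 note: carbachol stimulus at about its EC50 of 1 µM final; % is set by controls: 0 for no effect and ±100 for the full control effect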
Outline: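 Read-out: CCF4 FRET ratio (460 nm/530 nm) after 1 h RT dye loading, used for %activity and AC50 from titration series. Cells: Jurkat NFAT-β-lactamase/M1 line, treated with compound plus 1 uM carbachol for 5 h, 37 °C.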

[5] = Stat Signaling Pathway (AID 446); conditions: ME-180 SIE beta-lactamase reporter, IL-6 stimulated, 5 h; at 7.69 µM (top of the series) unless noted;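 note: ME-180 cervical cancer cells given 40 pM IL-6 alongside compound; SIE-controlled beta-lactamase reporter measured as 460/530 nm FRET emission ratio; % is set by controls: 0 for no effect and ±100 for the full control effect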
Outline: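 ME-180 cells carrying a SIE-driven beta-lactamase reporter are stimulated with 40 pM IL-6 for 5 h at 37C in the presence of compound. The 460/530 nm FRET substrate ratio is read after 2.5 h at RT. Data are normalised to 300 pM IL-6 and to 125 nM JAK inhibitor controls.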

[6] = molecular target: Glucocorticoid receptor (Homo sapiens) (UniProt P04150); experiment: GR-GFP Redistribution (AID 450;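 active = compounds whose dose series gives a full or clear partial fitted curve of increased nuclear translocation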; note: potency is the fitted concentration of half-maximal effect); conditions: U2OS GR-GFP nuclear translocation, laser cytometry, 2 h
Sequence of Glucocorticoid receptor (Homo sapiens) (P04150 whole entry, looked up, the tested form may be a part): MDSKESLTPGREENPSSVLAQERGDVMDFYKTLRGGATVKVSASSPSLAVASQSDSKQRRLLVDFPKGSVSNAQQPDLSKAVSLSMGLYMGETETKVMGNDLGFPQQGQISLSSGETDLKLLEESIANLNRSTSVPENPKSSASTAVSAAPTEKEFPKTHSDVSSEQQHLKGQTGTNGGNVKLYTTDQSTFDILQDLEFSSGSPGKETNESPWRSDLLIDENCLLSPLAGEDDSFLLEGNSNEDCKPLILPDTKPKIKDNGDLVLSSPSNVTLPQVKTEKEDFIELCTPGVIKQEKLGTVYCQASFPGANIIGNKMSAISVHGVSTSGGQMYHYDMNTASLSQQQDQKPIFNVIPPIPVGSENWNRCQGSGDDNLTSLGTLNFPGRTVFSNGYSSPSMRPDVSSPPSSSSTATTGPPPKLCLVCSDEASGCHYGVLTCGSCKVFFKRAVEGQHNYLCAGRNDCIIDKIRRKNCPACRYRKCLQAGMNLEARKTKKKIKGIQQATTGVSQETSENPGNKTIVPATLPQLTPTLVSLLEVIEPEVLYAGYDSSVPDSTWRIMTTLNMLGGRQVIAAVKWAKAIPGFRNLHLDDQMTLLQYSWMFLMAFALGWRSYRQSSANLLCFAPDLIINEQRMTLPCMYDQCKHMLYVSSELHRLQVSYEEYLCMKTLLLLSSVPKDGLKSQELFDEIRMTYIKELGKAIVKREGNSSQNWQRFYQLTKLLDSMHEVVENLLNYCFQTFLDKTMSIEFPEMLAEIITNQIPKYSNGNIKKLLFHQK

[7] = molecular target: Glucocorticoid receptor (Homo sapiens) (UniProt P04150); experiment: GR-EFC Redistribution (AID 451; calls by dose curve; note: potency is the fitted concentration of half-maximal effect); conditions: CHO-K1 GR-EFC translocation, beta-gal luminescence, 2 h
Outline: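 Translocation of GR-ED fusion to nuclear EA restores b-gal, read by luminescence after 1 h room-temperature detection. Engineered CHO-K1 biosensor cells, 1,000/well, exposed 2 h at 37 C to titrations up to 46 uM final.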

[8] = molecular target: Mitogen-activated protein kinase 10 (Mus musculus) (UniProt Q61831); experiment: JNK3 AlphaScreen Assay (AID 530); conditions: JNK3 lysate, c-Jun phosphorylation; series mostly up to 57.1 µM;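 note: kinase came from lysate of stimulated human HepG2 cells; signal reports phosphorylation of biotinylated GST-cJun 1-79 at Ser73 with 10 µM ATP; % is set by controls: 0 for no effect and ±100 for the full control effect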
Outline: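 Room-temperature AlphaScreen kinase assay; pre-activated HepG2 lysate as JNK3 source, biotin-GST-cJun(1-79) substrate, 10 uM ATP, compound 15 min preincubation.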

[9] = molecular target: 3',5'-cyclic-AMP phosphodiesterase 4B (Homo sapiens) (UniProt Q07343); experiment: qHTS Assay for Inhibitors of PDE-IV (AID 607; active = well fitted activation curve with a large enough effect in the main read-out, with a control signal flat, not every such curve was filed as active; note: % of control where 0% means no effect); conditions: HEK293 ACTOne CNG channel cells, membrane potential fluorescence; series mostly up to 22.9 µM
Sequence of 3',5'-cyclic-AMP phosphodiesterase 4B (Homo sapiens) (Q07343 whole entry, looked up): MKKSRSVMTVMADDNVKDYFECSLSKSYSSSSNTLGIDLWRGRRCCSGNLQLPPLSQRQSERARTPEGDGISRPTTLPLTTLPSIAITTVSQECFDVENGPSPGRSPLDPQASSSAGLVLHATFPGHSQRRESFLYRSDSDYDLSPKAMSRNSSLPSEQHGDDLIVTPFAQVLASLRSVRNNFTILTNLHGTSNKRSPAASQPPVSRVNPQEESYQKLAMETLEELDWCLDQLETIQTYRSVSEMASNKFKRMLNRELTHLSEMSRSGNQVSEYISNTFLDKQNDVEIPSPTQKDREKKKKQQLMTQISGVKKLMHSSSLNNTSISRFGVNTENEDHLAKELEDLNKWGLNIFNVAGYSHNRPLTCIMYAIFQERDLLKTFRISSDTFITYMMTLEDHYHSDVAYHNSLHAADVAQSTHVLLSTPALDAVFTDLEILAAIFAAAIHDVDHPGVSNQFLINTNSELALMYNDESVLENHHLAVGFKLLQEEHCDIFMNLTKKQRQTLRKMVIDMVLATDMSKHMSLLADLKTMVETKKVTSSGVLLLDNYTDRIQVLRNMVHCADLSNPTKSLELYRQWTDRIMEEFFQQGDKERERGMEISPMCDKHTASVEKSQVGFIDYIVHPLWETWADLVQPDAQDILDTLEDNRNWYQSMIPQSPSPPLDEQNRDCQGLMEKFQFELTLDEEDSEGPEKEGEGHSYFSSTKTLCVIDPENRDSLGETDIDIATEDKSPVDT
Outline: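 HEK293 ACTOne cells with CNG channel (1000/well), endogenous PDE4; membrane potential dye, compounds up to 22.9 uM final. Fluorescence Ex 535/Em 590; RO 20-1724 (100 uM final) as reference.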

[10] = molecular target: Cytochrome P450 3A4 (Homo sapiens) (UniProt P08684); experiment: qHTS Assay for Activators of Cytochrome P450 3A4 (AID 885; active = well fitted curve in the direction sought with a large enough effect; an effect the other way counts as inactive or inconclusive; note: nearly all actives have a fitted effect of over 65% in size); conditions: recombinant CYP3A4, Luciferin-PPXE luminescence, 60 min; series mostly up to 57.1 µM
Sequence of Cytochrome P450 3A4 (Homo sapiens) (P08684 whole entry, looked up): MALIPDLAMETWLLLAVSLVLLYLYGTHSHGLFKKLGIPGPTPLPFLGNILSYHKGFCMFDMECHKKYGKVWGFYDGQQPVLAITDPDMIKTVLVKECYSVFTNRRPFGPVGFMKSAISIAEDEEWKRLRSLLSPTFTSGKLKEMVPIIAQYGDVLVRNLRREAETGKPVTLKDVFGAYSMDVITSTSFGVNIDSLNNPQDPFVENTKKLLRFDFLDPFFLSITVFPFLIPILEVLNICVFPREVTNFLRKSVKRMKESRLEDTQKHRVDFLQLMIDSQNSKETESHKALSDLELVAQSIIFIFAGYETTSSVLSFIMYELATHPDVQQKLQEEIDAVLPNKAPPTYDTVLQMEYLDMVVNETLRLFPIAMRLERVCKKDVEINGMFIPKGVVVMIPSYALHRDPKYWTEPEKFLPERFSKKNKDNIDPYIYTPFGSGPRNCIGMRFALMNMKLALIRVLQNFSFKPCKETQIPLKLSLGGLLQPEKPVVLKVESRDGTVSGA
Outline: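 Human CYP3A4 (20 nM) with Luciferin-PPXE at 25 uM (its KM) in 200 mM KPO4; 10 min compound preincubation, then NADPH regeneration and 60 min reaction at RT. Luciferin read by luminescence; normalized to 57 uM ketoconazole full inhibition.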

[11] = molecular target: Cytochrome P450 2D6 (Homo sapiens) (UniProt P10635); experiment: qHTS Assay for Inhibitors and Substrates of Cytochrome P450 2D6 (AID 891; active = well fitted curve in the direction sought with a large enough effect; an effect the other way counts as inactive or inconclusive;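 note: luciferin methyl ether substrate demethylated by CYP2D6 with NADPH regeneration; % is set by controls: 0 for no effect and ±100 for the full control effect; nearly all actives have a fitted effect of over 60% in size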); conditions: recombinant CYP2D6, luciferin-ME EGE luminescence; series mostly up to 11.4 µM
Sequence of Cytochrome P450 2D6 (Homo sapiens) (P10635 whole entry, looked up): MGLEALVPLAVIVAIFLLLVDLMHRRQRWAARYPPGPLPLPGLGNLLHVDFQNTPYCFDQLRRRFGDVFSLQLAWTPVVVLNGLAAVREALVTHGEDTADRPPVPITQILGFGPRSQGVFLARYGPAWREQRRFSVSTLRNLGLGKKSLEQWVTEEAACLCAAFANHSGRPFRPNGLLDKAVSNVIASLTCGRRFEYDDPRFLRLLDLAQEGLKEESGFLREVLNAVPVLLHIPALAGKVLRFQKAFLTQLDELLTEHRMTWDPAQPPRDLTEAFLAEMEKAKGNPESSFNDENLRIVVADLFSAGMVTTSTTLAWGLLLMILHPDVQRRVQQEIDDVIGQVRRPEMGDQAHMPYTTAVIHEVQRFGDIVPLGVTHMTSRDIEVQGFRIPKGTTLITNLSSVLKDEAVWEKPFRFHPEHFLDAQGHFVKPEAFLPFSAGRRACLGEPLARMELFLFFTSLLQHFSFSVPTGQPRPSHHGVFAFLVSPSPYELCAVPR
Outline: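 Human CYP2D6 (5 nM) with 30 uM Luciferin-ME EGE (at Km) in 100 mM KPO4, compound preincubated 10 min, then NADPH regeneration system for 60 min at room temperature. Luciferin read by luminescence; normalized to 1.43 uM quinidine.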

[12] = molecular target: Cytochrome P450 2C19 (Homo sapiens) (UniProt P33261); experiment: qHTS Assay for Inhibitors and Substrates of Cytochrome P450 2C19 (AID 899; active = well fitted curve in the direction sought with a large enough effect; an effect the other way counts as inactive or inconclusive; note: % is set by controls: 0 for no effect and ±100 for the full control effect; nearly all actives have a fitted effect of over 60% in size); conditions: recombinant CYP2C19, luciferin-H EGE luminescence; series mostly up to 11.4 µM
Sequence of Cytochrome P450 2C19 (Homo sapiens) (P33261 whole entry, looked up): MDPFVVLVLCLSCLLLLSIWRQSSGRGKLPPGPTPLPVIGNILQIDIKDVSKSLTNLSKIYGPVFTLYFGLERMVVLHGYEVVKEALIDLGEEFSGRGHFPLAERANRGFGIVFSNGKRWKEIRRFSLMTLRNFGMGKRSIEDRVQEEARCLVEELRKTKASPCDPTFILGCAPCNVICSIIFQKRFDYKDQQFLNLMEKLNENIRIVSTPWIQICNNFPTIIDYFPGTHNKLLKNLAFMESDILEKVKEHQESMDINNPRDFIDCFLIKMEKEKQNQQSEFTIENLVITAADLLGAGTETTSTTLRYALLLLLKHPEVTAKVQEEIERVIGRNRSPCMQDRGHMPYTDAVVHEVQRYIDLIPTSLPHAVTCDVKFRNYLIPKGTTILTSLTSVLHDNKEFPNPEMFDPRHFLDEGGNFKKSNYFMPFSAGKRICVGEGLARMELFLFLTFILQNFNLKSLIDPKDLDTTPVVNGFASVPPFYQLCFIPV
Outline: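 Reactions contain 5nM enzyme, 10uM Luciferin-H EGE (KM) and 50mM KPO4; compound preincubates 10 min at 37C, NADPH regeneration starts turnover for 60 min. Luminescence after detection reagent gives activity.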

NS(=O)(=O)c1ccc(-c2ccc([As](=O)(O)O)cc2)cc1
inactive: Potency [1] > 11.4 µM | activity change, negative = inhibition [2] 0.512% | Potency [3] | activity change, negative = inhibition [4] 17.3% | activity, negative = inhibition [5] 6.23% | Potency [6] > 46 µM | Potency [7] > 9.22 µM | activity change, negative = inhibition [8] 2.57% [at 11.4 µM] | outcome [9]

Oc1ccc([C@H](O)[C@@H]2CCCCN2)cc1O
inactive: Potency [1] > 11.4 µM | activity change, negative = inhibition [2] -22.3% | Potency [3] | activity change, negative = inhibition [4] 5.42% | activity, negative = inhibition [5] 8.8% | Potency [6] > 46 µM | activity change, negative = inhibition [8] 1.46% [at 11.4 µM]

N[C@H](Cc1ccc2oc3cc(=O)c4ccccc4c-3nc2c1)C(=O)O
active: Potency [3] 1.26 µM
inactive: Potency [1] > 11.4 µM | activity change, negative = inhibition [2] 25.4% | activity change, negative = inhibition [4] -17.2% | activity, negative = inhibition [5] 7.75% | Potency [6] > 46 µM | Potency [7] > 9.22 µM | activity change, negative = inhibition [8] 0.331% [at 11.4 µM] | activity change, positive = activation [10] -32.5% [at 11.4 µM]

O=C(O)c1cc(N=Nc2ccc([As](=O)(O)O)cc2)ccc1O
inactive: Potency [1] > 11.4 µM | activity change, negative = inhibition [2] 6.37% | Potency [3] | activity change, negative = inhibition [4] 6.3% | activity, negative = inhibition [5] -0.258% | Potency [6] > 46 µM | Potency [7] > 9.22 µM | activity change, negative = inhibition [8] 2.47% [at 11.4 µM] | outcome [9] | Potency [11] | Potency [12]

CSCC[C@@H](N)P(C)(=O)O
inactive: Potency [1] > 11.4 µM | activity change, negative = inhibition [2] 10.2% | Potency [3] | activity change, negative = inhibition [4] 2.01% | activity, negative = inhibition [5] 13.5% | Potency [6] > 46 µM | Potency [7] > 9.22 µM | activity change, negative = inhibition [8] 0.585% [at 11.4 µM] | outcome [9]

O=C(O)C(=O)Cc1ccc2c(c1)OCO2
active: Potency [3] 3.98 µM
inactive: Potency [1] > 11.4 µM | activity change, negative = inhibition [2] 6.13% | activity change, negative = inhibition [4] 16.4% | activity, negative = inhibition [5] 3.17% | Potency [6] > 46 µM | Potency [7] > 9.22 µM | activity change, negative = inhibition [8] 4.31% [at 11.4 µM] | outcome [9] | Potency [12]

CC1=NN(c2ccc(S(=O)(=O)O)cc2C)C(=[OH+])[C@H]1N=Nc1cc(S(=O)(=O)O)ccc1C(=O)O.O.[Cr]
inactive: Potency [1] > 11.4 µM | activity change, negative = inhibition [2] -5.8% | Potency [3] | activity change, negative = inhibition [4] 12.1% | activity, negative = inhibition [5] 7.29% | Potency [6] > 46 µM | Potency [7] > 9.22 µM | activity change, negative = inhibition [8] -0.77% [at 11.4 µM] | outcome [9]
